Assay results published in PubChem BioAssay AID1159580 (chemical genetic matrix, 2015).
Where “and” joins values, the source holds several entries; their conditions need not be identical. Equal entries are not always repeated. Out of some 5,500 compounds screened, about 2,000 (36%) were called active. Roughly 18% stayed inconclusive and do not appear here. Rule as the data show it: active = normalized growth mostly below about 0.91 (no sharp cut-off); inconclusive = no clear call, values can overlap the other calls; inactive = mostly above about 0.92. Some of the results follow.

Test: chemical genetic growth profiling, strain panel (AID 1159580);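 also: tested at 20 µM; growth read once vehicle control cultures reached saturation at 30 °C; 1 = growth at the plate median or of vehicle wells; lower values mean less growth of the strain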
Conditions: S. cerevisiae deletion strains, growth OD

Measured: normalized growth

COc1cc2c(cc1OC)[C@@H]1C(=O)c3ccc4c(c3O[C@@H]1CO2)CC(C(C)C)O4 (some centres not stated)
active: locus YDR392W, strain spt3, hits give low values 0.707
inactive: locus YAL021C, strain ccr4, hits give low values 0.989 | locus YAL026C, strain drs2, hits give low values 0.969 | locus YAL030W, strain snc1, hits give low values 0.998 | locus YBL061C, strain skt5, hits give low values 1 | locus YBR009C, strain hhf1, hits give low values 0.938 | locus YBR021W, strain FUR4, hits give low values 0.993 | locus YBR023C, strain chs3, hits give low values 0.981 | locus YBR171W, strain sec66, hits give low values 0.974 | locus YBR229C, strain ROT2, hits give low values 0.994 | locus YBR231C, strain swc5, hits give low values 0.932 | locus YBR279W, strain paf1, hits give low values 0.982 | locus YCL011C, strain gbp2, hits give low values 0.991 | locus YCL016C, strain dcc1, hits give low values 0.984 | locus YCL029C, strain bik1, hits give low values 1.02 | locus YCL061C, strain MRC1, hits give low values 0.96 | locus YCL069W, strain vba3, hits give low values 0.99 | locus YCR088W, strain abp1, hits give low values 0.99 | locus YDL005C, strain med2, hits give low values 0.978 | locus YDL035C, strain GPR1, hits give low values 0.972 | locus YDL040C, strain nat1, hits give low values 0.985 | locus YDL074C, strain BRE1, hits give low values 0.952 | locus YDL101C, strain DUN1, hits give low values 0.982 | locus YDL185W, strain tfp1, hits give low values 1.01 | locus YDL192W, strain arf1, hits give low values 1.01 | locus YDR001C, strain nth1, hits give low values 0.987 | locus YDR069C, strain doa4, hits give low values 1 | locus YDR101C, strain arx1, hits give low values 0.998 | locus YDR137W, strain rgp1, hits give low values 0.89 | locus YDR150W, strain NUM1, hits give low values 1.01 | locus YDR159W, strain sac3, hits give low values 0.957 | locus YDR162C, strain NBP2, hits give low values 0.941 | locus YDR195W, strain ref2 0.982 | locus YDR297W, strain sur2, hits give low values 0.972 | locus YDR318W, strain mcm21, hits give low values 1 | locus YDR334W, strain swr1, hits give low values 0.99 | locus YDR335W, strain msn5, hits give low values 1.01 | locus YDR388W, hits give low values 1.01 | locus YDR502C, strain sam2, hits give low values 0.998 | locus YEL003W, strain gim4, hits give low values 0.959 | locus YEL037C, strain rad23, hits give low values 0.999 | locus YEL061C, strain CIN8 (second series), hits give low values 0.99 | locus YEL061C, strain CIN8, hits give low values 1 | locus YER015W, strain faa2, hits give low values 0.965 | locus YER016W, strain bim1, hits give low values 0.984 | locus YER110C, hits give low values 1.01 | locus YER111C, strain swi4, hits give low values 1.01 | locus YER155C, strain BEM2 (second series), hits give low values 0.931 | locus YER155C, strain BEM2, hits give low values 1 | locus YER167W, strain BCK2, hits give low values 1 | locus YFR010W, strain ubp6, hits give low values 0.98 | locus YGL078C, strain dbp3, hits give low values 1.01 | locus YGL086W, strain mad1, hits give low values 0.985 | locus YGL167C, strain pmr1, hits give low values 0.987 | locus YGL173C, strain kem1, hits give low values 0.977 | locus YGL227W, strain vid30, hits give low values 0.975 | locus YGL240W, strain doc1, hits give low values 0.956 | locus YGL248W, strain PDE1, hits give low values 0.979 | locus YGL253W, strain hxk2, hits give low values 0.96 | locus YGR135W, strain pre9, hits give low values 1.02 | locus YGR252W, strain gcn5, hits give low values 0.895 | locus YHR013C, strain ard1, hits give low values 0.998 | locus YHR027C, strain rpn1, hits give low values 0.993 | locus YHR030C, strain SLT2, hits give low values 1.01 and 1.04 | locus YHR079C, strain IRE1 (second series), hits give low values 1.01 | locus YHR079C, strain IRE1, hits give low values 1.07 | locus YHR094C, strain hxt1, hits give low values 1.01 | locus YHR129C, strain ARP1, hits give low values 0.998 | locus YHR142W, strain chs7, hits give low values 0.986 | locus YHR200W, strain rpn10, hits give low values 1.02 | locus YIL066C, strain RNR3, hits give low values 0.945 | locus YIL073C, strain SPO22, hits give low values 1.03 | locus YIL125W, strain kgd1, hits give low values 0.989 | locus YIR030C, strain dcg1, hits give low values 1 | locus YJL092W, strain hpr5, hits give low values 0.994 | locus YJL095W, strain BCK1 (second series), hits give low values 0.98 | locus YJL095W, strain BCK1, hits give low values 0.944 and 1.04 | locus YJL115W, strain asf1, hits give low values 0.987 | locus YJL129C, strain trk1, hits give low values 0.92 | locus YJL134W, strain LCB3, hits give low values 1.01 | locus YJL154C, strain vps35, hits give low values 0.993 | locus YJL164C, strain tpk1, hits give low values 0.981 | locus YJL166W, strain qcr8, hits give low values 0.934 | locus YJL168C, strain set2, hits give low values 1.01 | locus YJL187C, strain SWE1 (second series), hits give low values 0.981 | locus YJR043C, strain POL32, hits give low values 0.976 | locus YJR066W, strain TOR1, hits give low values 0.987
